Several values for one entry are separate records, joined by “and”; a condition that tells them apart may be missing. Equal values may be shown once. Among all 300,000 compounds or so, about 37,000 (12%) were called active. The entries come from a sample that favours actives as a whole. Unmarked numbers belong to inactive results. Rule as the data show it: active = max response mostly above about 13% (no sharp cut-off); inactive = mostly below about 14%.

A short description of this assay: Cycloheximide Counterscreen for Small Molecule Inhibitors of Shiga Toxin. Also: read at 38.3 µM for the half of the compounds with a filed dose; 0% is about no effect. To be noted: cell reporter, cycloheximide protein synthesis inhibition counterscreen; active compounds read high. Background: Counterscreens check selectivity or assay interference.
As to `O=C(OCC(=O)c1c[nH]c2ccccc12)c1cccc(O)c1`, the max response was 72.9% (active). Under `COc1ccc(/C=N/n2nnnc2N)cc1OC` stands 1.75%. Under `O=C(CCN1C(=O)[C@@H]2Cc3ccccc3CN2C1=O)NCc1ccccc1` stands -3.78%. To `Cc1ccccc1Nc1nc(N)nc(CSc2nnc3ccccn23)n1` belongs 13.9% (active); to `Cc1ccc(OCC(=O)Nn2cnc3ccccc32)cc1`, 8.71%; to `O=C(Cn1cc(C(=O)C2CC2)c2ccccc21)Nc1ccccc1Cl`, -7.35%. Consider `Oc1ccc(Br)cc1C=Nc1ccc2[nH]ncc2c1`, for which the max response was -2.62%. To `O=C(NCc1ccccc1)C(c1cccnc1)N(C(=O)c1csnn1)c1ccc(F)cc1` (stereo not drawn) belongs -4.58%. Under `Cc1cc(C)c(C#N)c(SCC(=O)Nc2ccccc2)n1` stands 14% (active). `COc1ccc(C(CNC(=O)c2ccc(S(=O)(=O)Nc3ccccc3F)cc2)N(C)C)cc1` (stereo not drawn): the max response was -6%.

`Cc1cc(OCCCCOc2ccc(C#N)cc2)ccc1[N+](=O)[O-]`: the max response was -6.16%. Under `CCc1ccc(NC(=O)CN2C(=O)CSC2=O)cc1` stands 24.5% (active); under `Cc1cccc(NC(=S)NC(=O)c2ccc(Br)o2)c1`, 34.5% (active). To `C=CCn1c(CNS(=O)(=O)c2ccc(Br)cc2)nnc1SC` belongs -1.32%.

With `Cc1ccc(NC(=O)C2CCN(S(=O)(=O)c3ccc4c(c3)NC(=O)CO4)CC2)cc1C`, the max response is 1.16%. Under `Cc1ccccc1NC(=O)C1CCN(C(=O)NC2CCCCC2)CC1` stands -2.51%. To `CC(C)c1ccccc1OCC(O)CN(CC(O)COc1cccc2ccccc12)C(C)C` (stereo not drawn) belongs -5.17%. To `O=C(C1=C[C@H](c2coc3ccccc3c2=O)C[C@H](OCc2ccc(CO)cc2)O1)N1CCN(Cc2ccccc2)CC1` belongs 1.24%; to `COc1cc(N=Cc2c(O)c3ccccc3oc2=O)c(OC)cc1Cl`, 0.554%. In the case of `COc1ccc(C(C(=O)NC2CCCC2)N(CCCO)C(=O)Cn2nnc(-c3ccc(C)o3)n2)cc1` (stereo not drawn), the max response is -4.49%.

In the case of `CCOc1ccccc1NC(=O)C1CCCN(S(=O)(=O)c2ccccc2)C1` (stereo not drawn), the max response is -1.93%. Turning to `CN(C)c1ccnc(Nc2ccc(F)cc2)c1C#N`, the max response was -1.37%. Regarding `O=C(N[C@@H](Cc1ccccc1)C(=O)OCc1ccccc1)c1nc[nH]c1C(=O)N[C@@H](Cc1ccccc1)C(=O)OCc1ccccc1`, the max response is -1.4%. Under `Oc1ccc(-c2onc3ccc(Cl)cc23)cc1` stands 15.4%; under `c1cc(-c2nn[nH]n2)ccc1CN1CCCCC1`, -1.37%; under `COc1cccc(Cn2cc(/C=N/NC(=O)c3cc(O)cc(O)c3)c3ccccc32)c1`, 7.8%. For `CC(=O)NS(=O)(=O)c1ccc2c(c1)Cc1cc(S(=O)(=O)NC(C)=O)ccc1-2`, the max response was -0.942%. Under `O=C1c2cccc3cccc(c23)C(=O)N1c1cccc(O)c1` stands -2.33%; under `Cc1cccc(-n2cnc(C(=O)Nc3cccnc3)c2)n1`, 25.5% (active); under `O=[N+]([O-])c1cc(Br)c(O)c(/C=N/Nc2nc3ccccc3s2)c1`, 26%. For the compound `CC(=O)Nc1ccc(S(=O)(=O)N2CCN(C(=O)c3ccccc3F)CC2)cc1`, the max response is 6.62%. Under `CN1CCN(C(=O)/C(=C\c2ccc3c(c2)OCO3)NC(=O)c2cccs2)CC1` stands -1.19%; under `COc1ccc2c(c1)CCC/C2=N\OC(=O)c1ccccc1F`, 33%; under `CCNC(=O)CCc1nc(-c2ccc(C)cc2)no1`, 18.6% (active).

For `COc1ccc(-c2cc(C(=O)N3CCN(Cc4ccc5c(c4)OCO5)CC3)on2)cc1OC`, the max response is -9.89%. Under `CC(=O)c1ccc(S(=O)(=O)N2CCN(C(=O)/C=C/c3ccc4ccccc4n3)CC2)cc1` stands -1.24%. For `CCOc1ccc(CNC(=O)CCC(=O)N2CCSc3ccccc32)cc1`, the max response was 3.9%. Under `CCOc1cc(C(C(=O)NCC2CCCO2)N(C(=O)Cn2nnc3ccccc32)c2cccc(OC)c2)ccc1O` (stereo not drawn) stands -2.76%; under `COc1cc(OC)c2ccc(=O)oc2c1C(CCN1CCN(c2ccccc2)CC1)c1ccc2c(c1)OCO2` (stereo not drawn), 1.12% and 1.78%; under `COc1cccc(CN(C)CC(O)COC(c2ccccc2)c2ccccc2C)c1` (stereo not drawn), -4.62%. Under `CCOC(=O)c1c(NC(=O)CNC2CCCc3ccccc32)sc(C(N)=O)c1C` (stereo not drawn) stands 9.96%.

Turning to `CCOC(CNC(=O)C1CCN(S(=O)(=O)c2ccc3nc4c(c(C(=O)O)c3c2)CC(C)CC4)CC1)OCC` (stereo not drawn), the max response is -3.45%. To `O=C(Nc1cccnc1)c1ccc(Cl)cc1[N+](=O)[O-]` belongs -1.02%. `COc1ccc(S(=O)(=O)N2CCCC(C(=O)Nc3ccc(NC(=O)c4ccccn4)cc3)C2)cc1` (stereo not drawn): the max response was 40.2% (active).

For the compound `COc1ccccc1N=Cc1c(O)c2ccccc2oc1=O`, the max response is 9.95%. On to `COc1c(O)ccc2c1CN1CCc3cc4c(cc3C1C2)OCO4` (stereo not drawn), for which the max response is -3.13%. Under `O=Cc1c(NCCc2cccc(F)c2)c2ccccc2[nH]c1=O` stands 0.988%; under `Clc1ccc(-c2cc(COc3ccccc3)no2)cc1Cl`, -2.19%; under `COc1ccc(Nc2ncc(F)c(N3CCOCC3)n2)cc1`, 27.6% (active). Under `CCOc1ccc2cc(C#N)c(SCC(=O)OC)nc2c1` stands 26.6% (active). For `Cc1ccc(OCC(=O)NCCCNC(=O)c2ccco2)cc1C`, the max response was -3.33%. To `CC(C)(C)C1CCc2c(sc3nc(SCC(N)=O)nc(N)c23)C1` (stereo not drawn) belongs 28.1% (active); to `Nc1[nH][nH]c(=O)c1N=Nc1ccc2c(c1)OCO2`, 37.1% (active); to `O=C(Cn1cc(/C=N/NC(=O)c2cccc(C(F)(F)F)c2)c2ccccc21)Nc1ccc(F)cc1`, 2.04%. Under `O=C(Cc1cc(=O)[nH][nH]1)N/N=C/c1ccccc1[N+](=O)[O-]` stands -3.9%. In the case of `CCN(CC)CCNC(=O)c1sc2ncn(CC(=O)Nc3ccc(C)c(Cl)c3)c(=O)c2c1C`, the max response is -6.12%. For the compound `CNC(=O)c1cccc2nc3ccccc3nc12`, the max response was 1.67%.

In the case of `COC(=O)c1nn(-c2cccc(Cl)c2)ccc1=O`, the max response was 4.96%.

Source of the values: PubChem BioAssay AID2314 (National Center for Advancing Translational Sciences (NCATS), 2010).
